Measured values from PubChem BioAssay (NCATS).
Several values for one entry are separate records, joined by “and”; a condition that tells them apart may be missing. Equal entries are not always repeated. Inconclusive results are not listed. A number with no mark means an inactive call. Activity calls are given as the source filed them. Calls come from the whole dose curve; as a rule, active = well fitted inhibition curve with a large enough effect; inconclusive = small, poorly fitted or top-dose-only effect; inactive = no such curve, though single readings can be large or run the other way.

target: Cytochrome P450 3A4 (Homo sapiens) (UniProt P08684); assay: qHTS Assay for Inhibitors and Substrates of Cytochrome P450 3A4 (AID 884); settings: recombinant CYP3A4, Luciferin-PPXE luminescence; series mostly up to 57.1 µM; activity change, negative = inhibition: at the top concentration; note: nearly all actives have a fitted effect of over 50% in size
Sequence (P08684 whole entry, looked up): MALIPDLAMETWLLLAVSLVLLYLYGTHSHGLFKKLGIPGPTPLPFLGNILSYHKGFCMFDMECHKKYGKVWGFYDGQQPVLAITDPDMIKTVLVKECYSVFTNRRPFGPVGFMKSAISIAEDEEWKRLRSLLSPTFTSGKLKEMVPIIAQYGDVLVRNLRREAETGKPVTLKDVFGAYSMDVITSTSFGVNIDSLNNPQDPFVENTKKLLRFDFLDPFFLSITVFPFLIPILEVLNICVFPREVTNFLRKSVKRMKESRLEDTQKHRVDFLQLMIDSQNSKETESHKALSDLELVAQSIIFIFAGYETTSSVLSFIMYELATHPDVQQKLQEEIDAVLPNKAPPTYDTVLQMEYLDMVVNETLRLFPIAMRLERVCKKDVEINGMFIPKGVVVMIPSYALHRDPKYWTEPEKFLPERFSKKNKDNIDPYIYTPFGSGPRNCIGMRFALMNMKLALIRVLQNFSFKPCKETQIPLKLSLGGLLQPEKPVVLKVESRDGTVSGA
Experimental: NIH Molecular Libraries Screening Centers Network [MLSCN]
NIH Chemical Genomics Center [NCGC]
The P450 gene superfamily is involved in the metabolism and clearance of xenobiotics. This assay used human CYP3A4 to measure the dealkylation of luciferin-6' phenylpiperazinylyl (Luciferin-PPXE; […]) to luciferin. The luciferin is then measured by luminescence after the addition of a luciferase detection reagent. Luciferin-PPXE concentration in the assay was equal to its KM for CYP3A4. Inhibitors and some substrates limit the production of luciferin, and decrease measured luminescence.
NCGC Assay Protocol Summary:
Two uL of enzyme and substrate mix (final concentrations: 20nM CYP3A4, 25uM Luciferin-PPXE, 200mM KPO4) were dispensed into a white, solid bottom 1536-well microtiter plate. 23nL of compound was transferred by a pin tool. The plate was incubated at RT for 10 min. Two uL of an NADPH regeneration solution (Promega supplied reagent) was dispensed and the reaction was allowed to continue for 60 min at RT. Then the reaction was stopped by reconstituted luciferin detection buffer. After another 20 min of incubation the plate was read on the ViewLux (Perkin Elmer) at 60 sec exposure and 2x2 binning. This protocol was carried out with Promega-Glo reagents and further information can be found at http://www.promega.com/tbs/tb325/tb325.pdf. Data were normalized to the to AC100 inhibition (57 uM ketoconazole).
Keywords: P450, CYP3A4, Luciferase, MLSMR, MLSCN, NIH Roadmap, qHTS, NCGC
% is set by controls: 0 for no effect and ±100 for the full control effect; potency is the fitted concentration of half-maximal effect.

SMILES	activity change, negative = inhibition	Potency
OB(O)c1cc2ccccc2s1	-8.26%	
C/C(CCN1CCc2nc(-c3ccccc3)c(-c3ccccc3)cc2C1)=N\O[C@@H](C)CN1CCCCc2nc(C)c(C)cc21		3.98 µM (active)
COC(=O)NC(c1ccccc1)[C@@]1(C(=O)OC)CCCC1=O (stereo not given in full)	-15.7% [at 11.4 µM]	
COc1ccc(OC2C=CC(c3ccccc3)OC2CO)cc1 (stereo not given)		3.98 µM (active)
CCCCCCC(=O)Cc1cc(OC)c(OC)cc1C=C(C(=O)OCC)C(=O)OCC		3.16 µM (active)
CC(=O)OCC1OC(C#Cc2ccc(F)cc2F)C=CC1OC(C)=O (stereo not given)		3.16 µM (active)
CNC(=O)C1(CC(C)C)C=CCN1C(=O)c1ccccc1 (stereo not given)	-28.4%	
COC(=O)C/C=C\[C@@H](C)[C@@H](/C=N\O[C@@H](C)c1cn([C@H](CO)Cc2ccccc2)nn1)NS(=O)(=O)c1ccc(C)cc1		3.98 µM (active) and 2 µM (active)
CCCNC(=O)OC[C@@H]1O[C@H](CCO/N=C(\C)CCC(=O)OC[C@@H]2O[C@H](c3ccccc3)C=C[C@@H]2Oc2ccc(OC)cc2)C=C[C@@H]1Oc1ccc(OC)cc1		5.01 µM (active)
CCCNC(=O)OC[C@@H]1O[C@H](CCO/N=C(\C)CCN2CCc3nc(CC)c(CC)cc3C2)C=C[C@@H]1Oc1ccc(OC)cc1		3.98 µM (active)
COC(=O)[C@@H]1C[C@H]2CC[C@H](O)C[C@H]2N1Cc1ccccc1OS(=O)(=O)c1ccc(C)cc1		2 µM (active)
COC(=O)c1ccc(C(NC(=O)OCc2ccccc2)/C(I)=C/[C@@H](C)C(=O)NCc2ccncc2)cc1 (stereo not given in full)		1.58 µM (active)
CN(C)/C=N/c1cc(=O)[nH]c(=O)n1Cc1ccccc1	-4.96%	
CC(=O)N1C2(C=CC1(C)C(=O)NCc1cc(F)cc(C(F)(F)F)c1)CCCCC2 (stereo not given)		10 µM (active)
CCC1=C2CC[C@H]3C(=O)N(c4ccccc4)C(=O)[C@H]3[C@H]2[C@@]2(C)C(=O)N(Cc3ccccc3)C(=O)N2C1=O	-54%	
OC[C@H]1O[C@@H](OC[C@H]2O[C@@H](O)[C@H](O)[C@@H](O)[C@@H]2O)[C@H](O)[C@@H](O)[C@@H]1O	-23.4%	
CC(=O)Oc1ccc(/C=C/C(=O)CC2OC(Oc3cc(OC(C)=O)c4c(c3)O[C@@H](c3ccc(OC(C)=O)cc3)CC4=O)C(OC(C)=O)C(OC(C)=O)C2OC(C)=O)cc1 (stereo not given in full)	-22.6%	
CC(C)c1ccccc1S(=O)(=O)c1cc(N)c2ncccc2c1[N+](=O)[O-]		1 µM (active)
N#Cc1ccc(C23CC4(C2)[C@H](CN(Cc2ccc(-c5ccccc5)cc2)[C@@H]4c2ccccc2)C3c2ccc(Cl)nc2)cc1 (stereo not given in full)	-29.1%	
C=CC(C1=CC(=O)C(OC)=CC1=O)c1ccc(OC)cc1 (stereo not given)		25.1 µM (active)

SMILES	activity change, negative = inhibition	Potency
CCC1=C(OC(=O)N(CC)CC)N2C(=O)OC(=NCCOC)[C@]2(Cc2ccccc2)[C@H]2C1=CC[C@H]1C(=O)N(C)C(=O)[C@H]12		7.94 µM (active)
Cc1cc(CNC(=O)C(C)Cc2ccccc2)nn1C (stereo not given)		10 µM (active)
CCC1=C2CC[C@H]3C(=O)N(CC)C(=O)[C@H]3[C@H]2[C@@]2(Cc3ccccc3)C(=O)N(CC3CC3)C(=O)N2C1=O		2.51 µM (active)
CC(=O)c1ccc(C2C=CC(O)C(CO)O2)cc1 (stereo not given)	-3.24% [at 11.4 µM]	
Cc1nc(NCCO)c2nc(-c3ccccc3)n(CCN(C)C)c2n1	7.6%	
C=CCC(O)CC1C2C(CC(O)CC=C)C3C1C3C2OC(C)(C)C (stereo not given)		1.58 µM (active)
COc1ccc(O[C@H]2C=C[C@@H](c3ccccc3)O[C@H]2COC(=O)CC/C(C)=N\OC[C@@H](O)[C@H]2O[C@H]3OC(C)(C)O[C@H]3[C@@H]2O)cc1		3.98 µM (active)
CO[C@H]1COC(=O)C/C=C\[C@H](C)[C@@H](OC)COC(=O)[C@H](Cc2ccccc2)NC(=O)C/C=C\[C@@H]1C		3.16 µM (active)
CC(C)=CCC/C(C)=C/COc1c2occc2cc2ccc(=O)oc12		1.26 µM (active)
CC(C)CCN1CCc2nc(COc3ccccc3)c3c(c2C1)COC(C)C3 (stereo not given)		3.16 µM (active)
COC(=O)C(C(C)=O)C(NC(=O)NCc1ccccc1)c1ccccc1 (stereo not given)		3.98 µM (active)
Cn1c(=O)c(C(=O)COC(=O)c2cc(-c3ccco3)nc3ccccc23)c(N)n(CC2CC2)c1=O		7.94 µM (active)
COCCNC(=O)[C@H](C)/C=C(\c1cccnc1)C(NC(=O)OCc1ccccc1)c1ccc(C(=O)OC)cc1 (stereo not given in full)		5.01 µM (active)
O=C1C(Cl)=C(NC2CCc3ccccc32)C(=O)c2ncccc21 (stereo not given)		1.58 µM (active)
CC1CCC2C(=O)OC(COc3ccc(C(C)(C)C)cc3)CN2C1c1ccc(Br)cc1 (stereo not given)	-22.1% [at 11.4 µM] and -29.8% [at 11.4 µM] and -21% [at 11.4 µM]	
CC[C@H](/C=C/[C@@H](C)[C@H]1CC[C@H]2C3CC=C4C[C@@H](O)CC[C@]4(C)C3CC[C@]12C)C(C)C (stereo not given in full)	-5.94%	
O=C(/C=C/c1ccccc1)c1cccs1	-31.8%	
COC(=O)c1ccc(C(NC(=O)OCc2ccccc2)/C(I)=C/[C@@H](C)C(=O)Nc2ccccc2)cc1 (stereo not given in full)		2 µM (active)
COc1cccc([C@@H]2Oc3ccc(OC)cc3/C(=N/O[C@@H](C)c3cc(-c4c(C)cc(C)cc4C)no3)[C@@H]2O)c1		1.58 µM (active)
COc1cc(O)c(C(=O)/C=C/c2ccccc2)c(O)c1	-28.7% [at 11.4 µM]	
